The target in assay [1] is Lysosomal acid glucosylceramidase (Homo sapiens) (UniProt P04062). As to the kind of experiment: Glucocerebrosidase-p2 (AID 348; in the data active = potency below about 10 µM; note: potency is the fitted concentration of half-maximal effect). Particulars: purified GBA, blue fluorogenic substrate, 40 min. Put shortly: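 Normal human glucocerebrosidase (0.2 nM) with blue fluorogenic substrate (80 uM final) in citrate/phosphate pH 5.9 with 10mM sodium taurocholate, 0.01% tween-20; 40 min RT, NaOH/glycine stop; fluorescence Ex 365/Em 440; AC50 from a titration from 0.6 nM upwards.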

Assay [2] is described as follows: AP1 Signaling Pathway (AID 357; active = well fitted curve in either direction with a large enough effect, not every such curve was filed as active;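 note: ME-180 reporter cells stimulated with EGF at its EC50 level; % is set by controls: 0 for no effect and ±100 for the full control effect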). Particulars: ME-180 AP-1-bla reporter, EGF-induced, beta-lactamase ratio, 5 h; series mostly up to 17.2 µM. Put shortly:
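A ratiometric CCF4 readout (405 nm excitation; 460 and 530 nm emission) quantified AP-1-driven beta-lactamase in ME-180 cells after 5 h with compound and EC50 EGF; AC50 values were derived for activators and inhibitors.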

Assay [3] has as its target Glucocorticoid receptor (Homo sapiens) (UniProt P04150). As to the kind of experiment: GR-EFC Redistribution (AID 451). Note: potency is the fitted concentration of half-maximal effect. The settings on record: CHO-K1 GR-EFC translocation, beta-gal luminescence, 2 h. Put shortly:
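Translocation of GR-ED fusion to nuclear EA restores b-gal, read by luminescence after 1 h room-temperature detection. Engineered CHO-K1 biosensor cells, 1,000/well, exposed 2 h at 37 C to titrations up to 46 uM final.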

For assay [4], the target named is Mitogen-activated protein kinase 10 (Mus musculus) (UniProt Q61831). Nature of the assay: JNK3 AlphaScreen Assay (AID 530; active = well fitted curve in either direction with a large enough effect, not every such curve was filed as active;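 note: kinase came from lysate of stimulated human HepG2 cells; signal reports phosphorylation of biotinylated GST-cJun 1-79 at Ser73 with 10 µM ATP; % is set by controls: 0 for no effect and ±100 for the full control effect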). Particulars: JNK3 lysate, c-Jun phosphorylation; series mostly up to 57.1 µM. In short, it runs like this: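 Kinase buffer: 20 mM Tris-HCl pH 7.6, 10 mM MgCl2, 1 mM DTT, 0.1 mM Na3VO4, 0.01% Tween-20; ATP 10 uM. Substrate biotin-GST-cJun(1-79), enzyme from activated HepG2 lysates. Detection by Ser73 phospho-antibody AlphaScreen.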

Assay [5] has as its target 3',5'-cyclic-AMP phosphodiesterase 4B (Homo sapiens) (UniProt Q07343). Nature of the assay: qHTS Assay for Inhibitors of PDE-IV (AID 607; active = well fitted activation curve with a large enough effect in the main read-out, with a control signal flat, not every such curve was filed as active; note: % of control where 0% means no effect). The settings on record: HEK293 ACTOne CNG channel cells, membrane potential fluorescence; series mostly up to 22.9 µM. Put shortly: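 ACTOne HEK293 cells carry a modified cAMP-gated CNG channel and express endogenous PDE4; plated 1000 cells/well, compounds up to 22.9 uM final. Membrane-potential dye fluorescence (ex 535/em 590) was read; parental cells received 10 uM forskolin + 100 uM RO 20-1724.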

Assay [6] deals with Cytochrome P450 3A4 (Homo sapiens) (UniProt P08684). Nature of the assay: qHTS Assay for Activators of Cytochrome P450 3A4 (AID 885; active = well fitted curve in the direction sought with a large enough effect; an effect the other way counts as inactive or inconclusive; note: nearly all actives have a fitted effect of over 65% in size). Particulars: recombinant CYP3A4, Luciferin-PPXE luminescence, 60 min; series mostly up to 57.1 µM. In short, it runs like this:
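CYP3A4 activity: Luciferin-PPXE O-dealkylation, 25uM substrate, 200mM KPO4, RT throughout. Read-out is luciferase luminescence; higher values reflect activation.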
On the technique in general: In qHTS, concentration-response curves come from the screen itself.

Assay [7] is described as follows: Primary qHTS for small molecule stabilizers of the endoplasmic reticulum resident proteome: Secreted ER Calcium Modulated Protein (SERCaMP) assay (AID 1508630; active = well fitted curve in the direction sought with a large enough effect; an effect the other way counts as inactive or inconclusive; note: % is set by controls: 0 for no effect and ±100 for the full control effect). Particulars: SH-SY5Y GLuc-SERCaMP (Gaussia luciferase released on ER calcium loss) secretion, thapsigargin, luminescence; series mostly up to 38.4 µM. In short, it runs like this:
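The SH-SY5Y reporter protocol was run at 3 concentrations up to 38.3 uM (primary) or 11 concentrations (follow-up): 16 h compound, 100 nM thapsigargin for 4 h, then extracellular luciferase luminescence.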

Assay [8] addresses Cytochrome P450 1A2 (Homo sapiens) (UniProt P05177). Nature of the assay: p450-cyp1a2 (AID 410). Note: potency is the fitted concentration of half-maximal effect. Particulars: recombinant CYP1A2, luciferin-ME demethylation, luminescence; series mostly up to 25.6 µM. In short, it runs like this:
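20nM CYP1A2, 100uM Luciferin-ME (=Km), 100mM KPO4; cpd 10 min RT; +NADPH regen, 60 min RT; stop/detect 20 min; luminescence. Normalized to furafylline 57 uM = full inhibition.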

The nature of assay [9]: Stat Signaling Pathway (AID 446; active = well fitted curve in either direction with a large enough effect, not every such curve was filed as active;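 note: ME-180 cervical cancer cells given 40 pM IL-6 alongside compound; SIE-controlled beta-lactamase reporter measured as 460/530 nm FRET emission ratio; % is set by controls: 0 for no effect and ±100 for the full control effect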). Particulars: ME-180 (cervical carcinoma) SIE beta-lactamase reporter, IL-6 stimulated, 5 h; series mostly up to 17.2 µM. Put shortly: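 Compound effects on IL-6-induced STAT reporter activity were measured in ME-180 cells. After overnight culture, cells were co-treated with 40 pM IL-6 for 5 hrs before beta-lactamase substrate loading at room temperature.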
Assay [10] is described as follows: qHTS Assay for Lipid Storage Modulators (AID 1519). Particulars: Drosophila S3 cells, BODIPY lipid droplet/cell ratio, laser cytometry, cells loaded with oleic acid. Put shortly:
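Cells seeded at 5,000 per well were treated with compounds over a concentration series and loaded with oleic acid (400 uM, as added). Lipid droplet fluorescence (488 nm excitation, 500-530 nm channel) was read by laser-scanning cytometry and normalized to 20 uM Triacsin C.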

Assay [11] has as its target DNA repair nuclease/redox regulator APEX1 (Homo sapiens) (UniProt P27695). Nature of the assay: qHTS Validation Assay for Inhibitors of the Human Apurinic/apyrimidinic Endonuclease 1 (APE1) (AID 1705; active = well fitted curve in the direction sought with a large enough effect; an effect the other way counts as inactive or inconclusive). The settings on record: purified APE1 endonuclease activity, fluorescence, titration; series mostly up to 57.1 µM. Put shortly: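 Activity read as rising fluorescence (598 nm emission, 525 nm excitation) from incision of a TAMRA/BHQ-2 duplex carrying a THF abasic site (50 nM). Compound and enzyme sat 15 min at RT before substrate start; signal change between first and third 60-s reads.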

Assay [12] has as its target Ubiquitin carboxyl-terminal hydrolase 1 (Homo sapiens) (UniProt O94782). As to the kind of experiment: Inhibitors of USP1/UAF1: Pilot qHTS (AID 504865; active = well fitted curve in the direction sought with a large enough effect; an effect the other way counts as inactive or inconclusive;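 note: rhodamine fluorescence freed from ubiquitin-rhodamine substrate followed over time; top concentration of the series differs between compounds; % is set by controls: 0 for no effect and ±100 for the full control effect; nearly all actives have a fitted effect of over 35% in size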). Particulars: purified USP1/UAF1, Ub-rhodamine cleavage fluorescence; series mostly up to 114 µM. Put shortly: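 Deubiquitinase activity followed as kinetic rhodamine fluorescence release from 150 nM Ub-Rho. 1 nM USP1/UAF1 with compound, after 15 min room-temperature preincubation, in HEPES pH 7.8 buffer containing TCEP, EDTA, BSA and Tween-20.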

A short description of assay [13]: qHTS profiling for inhibitors of Plasmodium falciparum proliferation (AID 504749; active = well fitted curve in the direction sought with a large enough effect; an effect the other way counts as inactive or inconclusive;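 note: 0% = DMSO vehicle and full inhibition = artemisinin control; nearly all actives have a fitted effect of over 60% in size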). Particulars: P. falciparum in erythrocytes, SYBR Green DNA, 72 h, at 28.7 µM (top of the series). Put shortly: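 In a 72 h erythrocytic culture (37 C, humidified, 5% CO2) at 2.5% hematocrit and 0.3% starting parasitemia, compounds were tested; SYBR Green I in detergent lysis buffer stained parasite DNA overnight.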

Assay [14] can be described thus: NFAT Signaling Pathway (AID 444; active = well fitted curve in either direction with a large enough effect, not every such curve was filed as active). Particulars: Jurkat NFAT-bla M1, carbachol, beta-lactamase ratio, 5 h. In short, it runs like this: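 Read-out: CCF4 FRET ratio (460 nm/530 nm) after 1 h RT dye loading, used for %activity and AC50 from titration series. Cells: Jurkat NFAT-β-lactamase/M1 line, treated with compound plus 1 uM carbachol for 5 h, 37 °C.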
In assay [15] the target is Glucocorticoid receptor (Homo sapiens) (UniProt P04150). Nature of the assay: GR-GFP Redistribution (AID 450;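 active = compounds whose dose series gives a full or clear partial fitted curve of increased nuclear translocation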; note: potency is the fitted concentration of half-maximal effect). The settings on record: U2OS GR-GFP nuclear translocation, laser cytometry, 2 h.
Assay [16] in a line: Confirmation and Secondary Assay for Modulators of Hemoglobin Beta Chain Splicing at IVS2 654 locus (AID 910; active = well fitted curve in the direction sought with a large enough effect; an effect the other way counts as inactive or inconclusive;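 note: HeLa cells stably carrying EGFP split by mutant beta-globin IVS2-654 intron; per-well total GFP intensity by laser scanning cytometry after 2-day treatment; % of control where 0% means no effect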). Particulars: HeLa EGFP-654 splicing reporter, GFP fluorescence, 48 h; series mostly up to 46.1 µM. In short, it runs like this:
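Readout: per-well total peak green fluorescence (488 nm ex, 500–520 nm em) from objects 5–250 µm, reflecting correct splicing of an EGFP-654 reporter. Compounds were applied for 2 days at 37 °C to overnight-plated HeLa EGFP-654 cells; controls were DMSO and 500 nM IVS2-654 PNA.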

Assay [17] in a line: Confirmation and Secondary Assay for Modulators of Hemoglobin Beta Chain Splicing at IVS2 705 locus (AID 930; active = well fitted curve in the direction sought with a large enough effect; an effect the other way counts as inactive or inconclusive;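 note: HeLa cells stably expressing the EGFP-705 splicing reporter; GFP fluorescence per well restored by corrected splicing of the IVS2-705 intron in EGFP; % of control where 0% means no effect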). Particulars: HeLa EGFP-705 splicing reporter, GFP fluorescence, 48 h; series mostly up to 46.1 µM. Put shortly:
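Per-well GFP, captured at 1 x 8 µm resolution with 488 nm excitation, served as the read-out for HeLa EGFP-705 cells incubated 2 days with test compound versus DMSO.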

Setting [18] is: measured here: cell count channel max response.
Where [19] appears, read: measured here: lipid channel max response.

SMILES strings stand for the structures. Values joined by “and” are separate entries in the source; they are usually repeats but may differ in a detail not shown here. Identical values can stand only once. Inconclusive results are not listed. Active and inactive are the calls of the source. Unless noted, calls come from the whole dose curve. Bounds are passed on as bounds.

Sequence of Ubiquitin carboxyl-terminal hydrolase 1 (Homo sapiens) (O94782 whole entry, looked up): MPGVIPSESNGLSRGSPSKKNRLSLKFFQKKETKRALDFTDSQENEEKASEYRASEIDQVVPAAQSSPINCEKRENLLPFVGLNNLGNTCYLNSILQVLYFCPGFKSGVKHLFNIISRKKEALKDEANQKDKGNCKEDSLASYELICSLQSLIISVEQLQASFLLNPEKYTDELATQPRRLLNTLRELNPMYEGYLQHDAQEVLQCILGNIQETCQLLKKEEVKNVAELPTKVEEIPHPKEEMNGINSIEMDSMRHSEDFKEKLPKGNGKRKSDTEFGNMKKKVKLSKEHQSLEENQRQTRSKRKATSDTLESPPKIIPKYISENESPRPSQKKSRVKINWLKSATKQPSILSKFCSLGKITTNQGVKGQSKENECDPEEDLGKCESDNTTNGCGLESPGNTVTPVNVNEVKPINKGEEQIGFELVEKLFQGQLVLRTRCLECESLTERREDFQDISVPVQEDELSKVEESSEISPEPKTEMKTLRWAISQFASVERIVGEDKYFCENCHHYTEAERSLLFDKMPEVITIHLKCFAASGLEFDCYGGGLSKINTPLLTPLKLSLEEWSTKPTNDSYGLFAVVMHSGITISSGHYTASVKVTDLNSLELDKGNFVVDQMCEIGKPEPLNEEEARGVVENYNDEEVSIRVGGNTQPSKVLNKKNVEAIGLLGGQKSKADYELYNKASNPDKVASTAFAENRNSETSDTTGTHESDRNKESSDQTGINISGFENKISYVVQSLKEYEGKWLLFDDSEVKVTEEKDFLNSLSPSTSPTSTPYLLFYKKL
Sequence of Glucocorticoid receptor (Homo sapiens) (P04150 whole entry, looked up, the tested form may be a part): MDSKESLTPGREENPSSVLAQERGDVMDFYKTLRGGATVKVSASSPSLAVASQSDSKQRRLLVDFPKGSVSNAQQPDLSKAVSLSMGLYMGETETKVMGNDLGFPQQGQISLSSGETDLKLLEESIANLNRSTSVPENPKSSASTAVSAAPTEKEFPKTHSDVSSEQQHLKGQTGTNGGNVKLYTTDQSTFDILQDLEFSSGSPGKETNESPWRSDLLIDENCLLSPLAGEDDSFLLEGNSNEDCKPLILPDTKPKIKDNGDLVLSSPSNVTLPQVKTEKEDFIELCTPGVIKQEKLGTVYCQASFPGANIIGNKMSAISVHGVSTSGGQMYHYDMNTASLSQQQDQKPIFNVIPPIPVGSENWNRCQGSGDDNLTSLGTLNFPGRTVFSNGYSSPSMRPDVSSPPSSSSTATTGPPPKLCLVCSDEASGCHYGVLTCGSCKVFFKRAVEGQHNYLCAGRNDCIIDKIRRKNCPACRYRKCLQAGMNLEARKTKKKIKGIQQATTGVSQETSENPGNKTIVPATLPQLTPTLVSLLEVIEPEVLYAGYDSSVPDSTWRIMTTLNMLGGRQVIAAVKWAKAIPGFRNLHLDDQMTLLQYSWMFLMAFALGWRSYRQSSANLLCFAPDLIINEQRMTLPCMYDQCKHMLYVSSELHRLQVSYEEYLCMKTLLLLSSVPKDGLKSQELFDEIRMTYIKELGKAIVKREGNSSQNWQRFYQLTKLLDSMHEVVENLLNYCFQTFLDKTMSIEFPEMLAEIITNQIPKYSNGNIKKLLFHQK
Sequence of 3',5'-cyclic-AMP phosphodiesterase 4B (Homo sapiens) (Q07343 whole entry, looked up): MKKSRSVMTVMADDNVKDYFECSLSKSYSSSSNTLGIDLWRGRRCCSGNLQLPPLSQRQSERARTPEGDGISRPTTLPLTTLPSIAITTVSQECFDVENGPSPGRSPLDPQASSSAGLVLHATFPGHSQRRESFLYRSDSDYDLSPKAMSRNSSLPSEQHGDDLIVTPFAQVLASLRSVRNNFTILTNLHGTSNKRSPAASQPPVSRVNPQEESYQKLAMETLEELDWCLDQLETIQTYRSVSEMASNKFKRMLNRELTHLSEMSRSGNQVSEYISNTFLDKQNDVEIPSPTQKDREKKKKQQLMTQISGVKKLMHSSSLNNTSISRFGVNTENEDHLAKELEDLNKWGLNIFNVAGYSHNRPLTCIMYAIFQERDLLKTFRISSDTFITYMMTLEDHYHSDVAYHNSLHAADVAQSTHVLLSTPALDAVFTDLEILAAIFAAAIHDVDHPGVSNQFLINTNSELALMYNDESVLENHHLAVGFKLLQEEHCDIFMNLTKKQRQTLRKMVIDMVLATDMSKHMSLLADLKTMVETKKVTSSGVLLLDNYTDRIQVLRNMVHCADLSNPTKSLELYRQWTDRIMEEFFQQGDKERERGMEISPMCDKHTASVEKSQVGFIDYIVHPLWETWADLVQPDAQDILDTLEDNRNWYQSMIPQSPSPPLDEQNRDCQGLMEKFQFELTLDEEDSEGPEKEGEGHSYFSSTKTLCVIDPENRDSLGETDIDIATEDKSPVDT
Sequence of Lysosomal acid glucosylceramidase (Homo sapiens) (P04062 whole entry, looked up): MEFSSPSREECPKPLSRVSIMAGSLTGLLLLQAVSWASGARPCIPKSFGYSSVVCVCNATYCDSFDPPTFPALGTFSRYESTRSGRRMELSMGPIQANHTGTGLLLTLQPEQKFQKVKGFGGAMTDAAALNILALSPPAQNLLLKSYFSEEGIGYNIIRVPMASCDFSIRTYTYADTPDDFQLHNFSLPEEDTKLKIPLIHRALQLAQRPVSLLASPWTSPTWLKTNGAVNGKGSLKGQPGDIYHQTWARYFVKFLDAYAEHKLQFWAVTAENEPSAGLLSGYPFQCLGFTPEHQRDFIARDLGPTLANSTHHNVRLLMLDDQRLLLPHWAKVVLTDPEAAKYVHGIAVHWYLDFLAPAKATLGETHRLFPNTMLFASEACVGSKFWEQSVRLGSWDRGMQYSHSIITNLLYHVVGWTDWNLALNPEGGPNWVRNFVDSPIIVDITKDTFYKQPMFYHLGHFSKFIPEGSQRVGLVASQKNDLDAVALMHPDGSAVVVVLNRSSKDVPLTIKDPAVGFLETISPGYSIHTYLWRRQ
Sequence of Cytochrome P450 3A4 (Homo sapiens) (P08684 whole entry, looked up): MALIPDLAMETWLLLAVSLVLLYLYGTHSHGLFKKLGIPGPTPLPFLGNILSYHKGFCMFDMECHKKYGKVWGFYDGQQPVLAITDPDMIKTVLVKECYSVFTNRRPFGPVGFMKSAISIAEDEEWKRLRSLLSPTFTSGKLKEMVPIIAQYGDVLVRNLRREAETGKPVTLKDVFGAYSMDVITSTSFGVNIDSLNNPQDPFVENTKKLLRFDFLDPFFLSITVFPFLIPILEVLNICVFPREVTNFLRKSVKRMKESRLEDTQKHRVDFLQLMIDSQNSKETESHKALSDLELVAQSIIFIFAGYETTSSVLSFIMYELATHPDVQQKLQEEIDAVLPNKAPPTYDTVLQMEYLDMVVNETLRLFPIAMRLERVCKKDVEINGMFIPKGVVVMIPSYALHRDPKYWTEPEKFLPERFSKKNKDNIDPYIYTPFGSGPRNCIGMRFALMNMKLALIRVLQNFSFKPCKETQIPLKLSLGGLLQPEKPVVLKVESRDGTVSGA
Sequence of Cytochrome P450 1A2 (Homo sapiens) (P05177 whole entry, looked up): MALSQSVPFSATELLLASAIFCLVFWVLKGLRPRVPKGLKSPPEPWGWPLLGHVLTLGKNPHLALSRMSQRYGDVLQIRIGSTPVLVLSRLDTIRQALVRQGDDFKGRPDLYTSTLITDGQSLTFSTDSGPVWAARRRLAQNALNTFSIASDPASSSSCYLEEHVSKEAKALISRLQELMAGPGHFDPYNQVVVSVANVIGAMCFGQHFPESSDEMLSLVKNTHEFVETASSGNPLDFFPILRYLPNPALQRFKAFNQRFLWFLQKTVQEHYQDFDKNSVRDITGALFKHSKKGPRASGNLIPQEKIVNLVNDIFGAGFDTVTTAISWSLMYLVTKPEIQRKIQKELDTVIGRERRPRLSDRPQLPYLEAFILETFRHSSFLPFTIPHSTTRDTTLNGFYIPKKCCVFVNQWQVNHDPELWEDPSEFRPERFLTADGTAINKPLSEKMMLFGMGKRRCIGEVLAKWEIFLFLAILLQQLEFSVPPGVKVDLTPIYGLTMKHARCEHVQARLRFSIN
Sequence of DNA repair nuclease/redox regulator APEX1 (Homo sapiens) (P27695 whole entry, looked up): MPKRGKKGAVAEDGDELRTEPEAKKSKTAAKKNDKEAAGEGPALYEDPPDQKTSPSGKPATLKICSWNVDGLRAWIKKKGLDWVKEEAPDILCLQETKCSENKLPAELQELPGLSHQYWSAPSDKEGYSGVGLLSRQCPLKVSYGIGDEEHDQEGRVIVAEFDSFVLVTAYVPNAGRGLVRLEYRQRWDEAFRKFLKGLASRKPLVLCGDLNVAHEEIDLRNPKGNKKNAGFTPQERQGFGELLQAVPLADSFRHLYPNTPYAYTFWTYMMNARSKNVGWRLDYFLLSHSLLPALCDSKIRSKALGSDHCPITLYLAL

Regarding `O=C(Oc1ccccc1)N1CCC2(CCCN(Cc3nccs3)C2)CC1`, the Potency in [1] is > 11.4 µM (inactive); in assay [3], > 46 µM (inactive). Further, the outcome in assay [2], in assay [4] and in assay [7] was inactive. The Potency result in [5] and in assay [6] was “inactive” in each case.
Consider `O=C(Nc1cccc(F)c1)N1CCCC2(CCN(C(=O)Oc3ccccc3)CC2)C1`, for which the Potency was > 11.4 µM (inactive) in assay [1], 10 µM (active) in [8] and > 46 µM (inactive) in assay [3]. Besides, the result in [2], in assay [9], in assay [4] and in [7] was inactive. Also, the Potency entry in assay [6] is “inactive”.
With `CNC(=O)Oc1ccc2c(c1)[C@@]1(C)CCN(C)C1N2C` (stereo not given in full), the activity change, negative = inhibition in assay [10] (at 57.5 µM (top of the series)) was 4.58% (inactive). In addition, the max response in [10] (setting [18]) worked out at 3.75%; in assay [10] (setting [19]), 14.3%.
Turning to `CNCC[C@@H](Oc1ccc(C(F)(F)F)cc1)c1ccccc1`, in [10] (at 57.5 µM (top of the series)), the activity change, negative = inhibition is 1.23% (inactive). Moreover, the max response in assay [10] (setting [18]) was -30.3%; in assay [10] (setting [19]), -28.9%. Moreover, the Potency entry in [11] was “inactive”.
As for `C[C@]12CC[C@H](O)CC1=CCC1C2CC[C@]2(C)C(=O)CC[C@@H]12` (stereo not given in full), the activity change, negative = inhibition in assay [10] (at 57.5 µM (top of the series)) is 0.778% (inactive). The max response in [10] (setting [18]) is -17.2%; in assay [10] (setting [19]) it was -14.9%. Besides, the Potency result in assay [11] and in [12] was “inactive” in each case. Besides, the activity, negative = inhibition in assay [13] (parasite line A) was 7.06% (inactive); in assay [13] (parasite line B), 19% (inactive).
Turning to `CC1=NCCc2c1[nH]c1cc(O)ccc21`, the Potency in assay [8] is 12.6 µM (active) and 25.1 µM (active); in assay [15] it was > 20.6 µM (inactive) and > 46 µM (inactive); in [3] it was > 20.6 µM (inactive) and > 46 µM (inactive). Besides, the activity change, negative = inhibition in assay [14] (at 17.2 µM (top of the series)) was -14.7% (inactive); in [10] (at 25.7 µM (top of the series)) it was 1.71% (inactive); in assay [10] (at 57.5 µM (top of the series)) it was 18.3% (inactive). Further, the result in [9] and in assay [4] was inactive. Moreover, the Potency result in assay [5], in assay [16], in assay [17] and in assay [12] was “inactive” each time. Further, the max response in assay [10] (setting [18]) was 2% and 2.42%; in assay [10] (setting [19]) it was 2.85% and 18.5%.
Consider `O=C(NC[C@@H]1CCCCN1)c1cc(OCC(F)(F)F)ccc1OCC(F)(F)F`, for which the activity change, negative = inhibition in assay [10] (at 25.7 µM (top of the series)) was -0.787% (inactive). Besides, the values for the max response in [10] (setting [18]) and in assay [10] (setting [19]) were -18.7% and -19.7%, respectively.
Consider `CC(CCC(=O)O)C1CCC2C3C(=O)CC4CC(=O)CC[C@@]4(C)C3CC(=O)[C@]12C` (stereo not given in full), for which the activity change, negative = inhibition in [10] (at 57.5 µM (top of the series)) is 1.06% (inactive). Also, the max response was determined as 16% in assay [10] (setting [18]) and 21.9% in [10] (setting [19]).
Take `O=C(Oc1ccccc1)N1CCC[C@@]2(CCN(Cc3ccccc3)C2)C1`: the results for the Potency in assay [1] and in [3] were > 11.4 µM (inactive) and > 46 µM (inactive), respectively. Moreover, the result in assay [2], in [9], in assay [4] and in [7] was inactive. Further, the Potency entry in assay [5] and in [6] was “inactive” in each case.
Turning to `CN1CCN(c2ncc3ncc(=O)n(C)c3n2)CC1`, the Potency in assay [1] is > 11.4 µM (inactive); in [8], 12.6 µM (active); in [15], > 9.22 µM (inactive); in assay [3], > 46 µM (inactive). Also, the result in assay [2], in [9] and in assay [4] was inactive. The activity change, negative = inhibition is 11.5% (inactive) in [14] (at 7.69 µM (top of the series)) and 3.09% (inactive) in assay [10] (at 57.5 µM (top of the series)). The Potency entry in [5] and in assay [12] was “inactive” throughout. Moreover, the max response is -0.0774% in assay [10] (setting [18]) and 1.21% in [10] (setting [19]).

(Values after PubChem BioAssay (NCATS).)
